The nature of test [1]: antimalarial activity against Dd2 strain (AID 2302;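 active means growth inhibition above 50% at the single 2 µM test dose, taken to imply half-maximal potency below 2 µM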;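 further: 0% = DMSO untreated growth and 100% = chloroquine plus artemisinin killed control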). The following applies: P. falciparum Dd2 in RBCs, LDH growth readout, 72 h; at 2 µM; stronger effect = higher value.
Test [2] can be described thus: HepG2 cytotoxicity, primary screen, cytotoxicity control for P. falciparum antimalarial project, cell-based, ATP luminescence (AID 2303;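 active means inhibition above 50%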;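 further: 0% = DMSO wells and 100% = digitonin-killed cells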). The following applies: HepG2 viability, 24-48 h, at 10 µM, stronger effect = higher value.
For test [3], the target named is L-lactate dehydrogenase (Plasmodium falciparum (isolate CDC / Honduras)) (UniProt Q27743). Kind of test: PfLDH activity inhibition – cell lysate, 3D7 strain, counter-screen for P. falciparum growth inhibition project (AID 2304).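 Further: 0% = vehicle and 100% = reference inhibitor.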 The note with it: P. falciparum 3D7 crude extract, LDH APAD/NBT absorbance; at 2 µM; stronger effect = higher value. In general terms: A counterscreen serves to expose hits that act by an unwanted route or on another target.

Test [4] in a line: inhibition of 3D7 malaria parasite growth – strain 3D7 (AID 2306).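 Further: 0% = DMSO wells and 100% = chloroquine plus artemisinin control wells.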 The following applies: P. falciparum 3D7 erythrocytic growth, LDH absorbance, 72 h; at 2 µM; stronger effect = higher value.
For test [5], the target named is Calcium-dependent protein kinase 1 (Plasmodium falciparum (isolate 3D7)) (UniProt P62344). Kind of test: PfCDPK1 kinase inhibitors, biochemical, TCAMS library (AID 1159585; cut-off not given, nearly all actives have IC50 up to about 0.98 µM;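 further: inhibitors leave more ATP so luminescence rises with inhibition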). The note with it: recombinant PfCDPK1, Kinase-Glo ATP depletion luminescence. Background: Kinase-Glo reads ATP consumption through a luciferase reaction.
Test [6] concerns the target Plasmodium falciparum protein kinase 6 (PK6, PF3D7_1337100) (UniProt Q8IDW1). Kind of test: PfPK6 kinase inhibitors, biochemical, TCAMS library (AID 1159586). The note with it: recombinant PfPK6, Kinase-Glo ATP depletion luminescence.
Test [7] deals with Protein kinase 7 (PK7), Plasmodium falciparum 3D7 (PF3D7_0213400) (UniProt Q7YTF7). The test can be described thus: inhibition of Plasmodium PK7 catalytic activity – biochemical, TCAMS antimalarial set, Kinase-Glo luminescence (AID 1159587). The note with it: recombinant PfPK7, Kinase-Glo ATP depletion luminescence.
Test [8] deals with Calcium-dependent protein kinase 4 (Plasmodium falciparum (isolate 3D7)) (UniProt Q8IBS5). Kind of test: PfCDPK4 kinase inhibitors, biochemical, TCAMS library (AID 1159588; cut-off not given, nearly all actives have IC50 up to about 0.91 µM). The note with it: recombinant PfCDPK4, Kinase-Glo ATP depletion luminescence.

Unmarked numbers belong to inactive results. For some assays here: Results with a measured potency or affinity are listed apart. Active and inactive are the calls of the source. Unless noted, how the calls were made is not given here.

L-lactate dehydrogenase (Plasmodium falciparum (isolate CDC / Honduras)), sequence (Q27743 whole entry, looked up): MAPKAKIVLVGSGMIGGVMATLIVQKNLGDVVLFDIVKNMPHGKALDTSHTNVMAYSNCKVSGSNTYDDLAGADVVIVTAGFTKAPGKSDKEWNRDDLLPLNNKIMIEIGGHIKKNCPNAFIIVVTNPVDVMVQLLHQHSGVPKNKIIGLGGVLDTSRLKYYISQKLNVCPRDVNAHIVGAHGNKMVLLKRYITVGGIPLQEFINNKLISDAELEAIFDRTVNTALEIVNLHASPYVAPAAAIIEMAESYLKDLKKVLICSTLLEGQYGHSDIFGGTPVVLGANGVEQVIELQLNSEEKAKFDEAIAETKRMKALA
Plasmodium falciparum protein kinase 6 (PK6, PF3D7_1337100), sequence (Q8IDW1 1-305): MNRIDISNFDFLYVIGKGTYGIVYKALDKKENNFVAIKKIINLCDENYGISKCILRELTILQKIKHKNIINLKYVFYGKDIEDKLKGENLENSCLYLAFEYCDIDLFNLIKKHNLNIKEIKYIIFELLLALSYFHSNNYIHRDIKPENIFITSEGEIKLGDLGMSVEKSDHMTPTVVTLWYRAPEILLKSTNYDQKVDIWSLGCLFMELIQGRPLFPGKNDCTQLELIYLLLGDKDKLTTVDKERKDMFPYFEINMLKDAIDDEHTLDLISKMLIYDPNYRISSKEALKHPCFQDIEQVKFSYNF
Protein kinase 7 (PK7), Plasmodium falciparum 3D7 (PF3D7_0213400), sequence (Q7YTF7 1-343): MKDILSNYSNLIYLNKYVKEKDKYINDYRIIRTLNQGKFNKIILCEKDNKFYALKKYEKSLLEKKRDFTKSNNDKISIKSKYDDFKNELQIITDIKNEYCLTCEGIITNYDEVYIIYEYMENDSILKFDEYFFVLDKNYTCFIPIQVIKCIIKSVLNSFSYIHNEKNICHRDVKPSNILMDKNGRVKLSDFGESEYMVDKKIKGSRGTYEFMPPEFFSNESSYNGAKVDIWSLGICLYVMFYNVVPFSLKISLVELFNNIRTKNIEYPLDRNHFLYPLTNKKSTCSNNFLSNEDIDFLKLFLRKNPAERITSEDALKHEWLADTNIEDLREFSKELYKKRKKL
Calcium-dependent protein kinase 4 (Plasmodium falciparum (isolate 3D7)), sequence (Q8IBS5 whole entry, looked up): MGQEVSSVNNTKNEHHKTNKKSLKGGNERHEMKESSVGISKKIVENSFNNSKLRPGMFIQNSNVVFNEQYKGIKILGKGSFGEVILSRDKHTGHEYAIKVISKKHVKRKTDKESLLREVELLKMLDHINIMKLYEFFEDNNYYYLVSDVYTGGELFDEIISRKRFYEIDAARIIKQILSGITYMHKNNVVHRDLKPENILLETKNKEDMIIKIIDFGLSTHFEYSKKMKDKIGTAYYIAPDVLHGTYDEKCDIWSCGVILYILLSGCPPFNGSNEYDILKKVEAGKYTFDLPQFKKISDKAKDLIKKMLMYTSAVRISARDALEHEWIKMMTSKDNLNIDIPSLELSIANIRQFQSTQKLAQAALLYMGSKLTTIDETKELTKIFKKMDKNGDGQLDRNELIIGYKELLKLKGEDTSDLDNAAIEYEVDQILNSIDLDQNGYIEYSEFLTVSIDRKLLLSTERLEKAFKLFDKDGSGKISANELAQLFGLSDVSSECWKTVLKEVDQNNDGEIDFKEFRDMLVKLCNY
Calcium-dependent protein kinase 1 (Plasmodium falciparum (isolate 3D7)), sequence (P62344 whole entry, looked up): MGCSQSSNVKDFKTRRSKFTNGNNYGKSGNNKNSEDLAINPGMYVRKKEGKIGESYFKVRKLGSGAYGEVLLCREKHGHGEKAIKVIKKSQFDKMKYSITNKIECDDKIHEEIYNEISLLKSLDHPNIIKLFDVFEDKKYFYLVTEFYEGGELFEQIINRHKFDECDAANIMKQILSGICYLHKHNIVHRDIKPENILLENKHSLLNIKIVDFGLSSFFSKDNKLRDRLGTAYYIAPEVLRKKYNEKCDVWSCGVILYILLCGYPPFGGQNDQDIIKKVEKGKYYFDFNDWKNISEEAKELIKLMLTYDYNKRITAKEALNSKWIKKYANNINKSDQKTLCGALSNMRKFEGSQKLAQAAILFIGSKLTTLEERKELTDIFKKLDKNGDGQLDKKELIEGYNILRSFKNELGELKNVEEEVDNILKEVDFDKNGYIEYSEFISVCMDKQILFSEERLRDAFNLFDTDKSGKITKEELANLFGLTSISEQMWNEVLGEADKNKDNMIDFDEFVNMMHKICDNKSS

Broadly, the inhibition is the drop in the measured response relative to a control, in per cent. Consider `CCOC(=O)CCCN1C(=O)CN=C(c2ccccc2)c2cc(Cl)ccc21`, for which the growth inhibition in test [1] is 47%; in test [4] it was 97% (active). Also, the values for the inhibition in test [2] and in test [3] were 54% (active) and -8%, respectively. Further, the result in test [5], in test [6], in test [7] and in test [8] was inactive.
Turning to `COC(=O)c1ccc(CC(C)NCC(O)c2cccc(OC(F)(F)F)c2)cc1` (configuration not stated), the growth inhibition in test [1] was 67% (active); in test [4] it was 98% (active). Moreover, the inhibition in test [2] is 2%; in test [3] it was -2%. Moreover, the result in test [5], in test [6], in test [7] and in test [8] was inactive.
In the case of `Cc1nc2ccccc2n1C1C[C@H]2CC[C@@H](C1)N2Cc1nccn1-c1ccccc1` (some centres not stated), the growth inhibition is 96% (active) in test [1] and 94% (active) in test [4]. Further, the figures for the inhibition in test [2] and in test [3] were 0% and -4%, respectively. For the same compound, the result in test [5], in test [6], in test [7] and in test [8] was inactive.
As to `C=C[C@H]1CN2CC[C@H]1C[C@H]2[C@H](OS(=O)(=O)O)c1ccnc2ccccc12`, the figures for the growth inhibition in test [1] and in test [4] were 15% and 99% (active), respectively. Further, the inhibition in test [2] is 8%; in test [3] it was 5%. Moreover, the result in test [5], in test [6], in test [7] and in test [8] was inactive.
Regarding `CN1CC=C(c2c[nH]c3ccc(OCc4ccccc4)cc23)CC1`, the growth inhibition in test [1] is 97% (active); in test [4], 95% (active). For the same compound, the inhibition in test [2] and in test [3] was -2% in each case. Further, the result in test [5], in test [6], in test [7] and in test [8] was inactive.
As for `O=C1Nc2cccc3c2C1(CCCCN1CC=C(c2c[nH]c4ncccc24)CC1)CCC3` (configuration not stated), the growth inhibition was 80% (active) in test [1] and 92% (active) in test [4]. Also, the inhibition was 11% in test [2] and -5% in test [3]. Moreover, the result in test [5], in test [6], in test [7] and in test [8] was inactive.
Take `O=c1c2ccccc2nc(C=Cc2ccc([N+](=O)[O-])cc2)n1-c1ccccn1`: the growth inhibition in test [1] is 96% (active); in test [4], 98% (active). Further, the inhibition is 5% in test [2] and -1% in test [3]. The result in test [5], in test [6], in test [7] and in test [8] was inactive.
Consider `CC[C@H]1CN2CC[C@H]1C[C@H]2[C@H](O)c1cc(-c2ccccc2F)nc2ccc(OC)cc12`, for which the results for the growth inhibition in test [1] and in test [4] were 98% (active) and 99% (active), respectively. Further, the inhibition in test [2] is 13%; in test [3], 1%. For the same compound, the outcome in test [5], in test [6], in test [7] and in test [8] was inactive.
Turning to `CC(=O)Nc1ccc(OCCN(CC(C)C)c2ccc(C#N)c(C(F)(F)F)c2)c(Cl)c1`, the growth inhibition in test [1] and in test [4] was 94% (active) each time. In addition, the inhibition in test [2] is 13%; in test [3], 2%. Besides, the outcome in test [5], in test [6], in test [7] and in test [8] was inactive.
On to `O=P(O)(O)Oc1c(Br)cc(Br)cc1-c1cc(Br)cc(Br)c1O`, for which the growth inhibition in test [1] was -2%; in test [4] it was 97% (active). Besides, the inhibition in test [2] was 10%; in test [3], -4%. Moreover, the outcome in test [5], in test [6], in test [7] and in test [8] was inactive.
For `O=C(/C=C/c1c(Cl)cccc1Cl)NC1CCC(CN2[C@@H]3CC[C@H]2CC(c2c[nH]c4ccccc24)C3)CC1` (some centres not stated), the growth inhibition in test [1] is 18%; in test [4], 95% (active). In addition, the inhibition in test [2] is 40%; in test [3] it was -1%. Moreover, the result in test [5], in test [6], in test [7] and in test [8] was inactive.
For the compound `CCCCCc1cc(O)c2c(c1)OC(C)(C)c1ccncc1-2`, the growth inhibition in test [1] is 57% (active); in test [4], 99% (active). The inhibition in test [2] was -5%; in test [3], -1%. For the same compound, the result in test [5], in test [6], in test [7] and in test [8] was inactive.
Consider `CC[C@H]1CN2CC[C@@H]1C[C@H]2[C@H](O)c1ccnc2ccc(Cl)cc12`, for which the growth inhibition in test [1] is 98% (active); in test [4], 100% (active). Further, the values for the inhibition in test [2] and in test [3] were -3% and 2%, respectively. The result in test [5], in test [6], in test [7] and in test [8] was inactive.
`FC(F)(F)c1cccc(N2CCC(CN3CCC(c4c[nH]c5ccccc45)CC3)CC2)n1`: the growth inhibition in test [1] was 10%; in test [4], 84% (active). Besides, the inhibition is 41% in test [2] and -3% in test [3]. Besides, the result in test [5], in test [6], in test [7] and in test [8] was inactive.
Consider `COc1ccc(C(=O)[C@H]2C[C@@H]2CN2CC=C(c3c[nH]c4cccc(Br)c34)CC2)cc1`, for which the growth inhibition in test [1] is 67% (active); in test [4], 88% (active). Moreover, the inhibition in test [2] was 32%; in test [3], -3%. Also, the outcome in test [5], in test [6], in test [7] and in test [8] was inactive.
In the case of `CCC1(C)CC(CCNCc2ccccc2O)(c2ccc(C)cc2)CCO1` (configuration not stated), the growth inhibition was 66% (active) in test [1] and 97% (active) in test [4]. The inhibition in test [2] was 9%; in test [3], -7%. Also, the result in test [5], in test [6], in test [7] and in test [8] was inactive.
`CC(C)CN1CCC(N(C)c2cc(NC(=O)c3cccc(F)c3)ccn2)CC1`: the growth inhibition in test [1] was 10%; in test [4], 97% (active). Also, the inhibition in test [2] was 8%; in test [3], -1%. For the same compound, the outcome in test [5], in test [6], in test [7] and in test [8] was inactive.
As to `COc1ccc(CC(C)NCC(O)c2cccc(Br)c2)cc1` (configuration not stated), the growth inhibition in test [1] is 93% (active); in test [4] it was 99% (active). Moreover, the figures for the inhibition in test [2] and in test [3] were 10% and -1%, respectively. Further, the result in test [5], in test [6], in test [7] and in test [8] was inactive.
Regarding `C/C=C1\CN2CC[C@H]1C[C@@H]2[C@@H](O)c1ccnc2ccc(O)cc12`, the growth inhibition in test [1] was -1%; in test [4] it was 98% (active). Further, the inhibition in test [2] was -10%; in test [3], -4%. In addition, the outcome in test [5], in test [6], in test [7] and in test [8] was inactive.

These data come from PubChem BioAssay.
